The record followed here is PMC7862700, “An all-to-all approach to the identification of sequence-specific readers for epigenetic DNA modifications on cytosine”.

Assay in all cases: DAPPL (digital affinity profiling via proximity ligation, sequencing); 10 mM Tris-HCl pH 7.5, 50 mM NaCl, 1 mM DTT, 4% glycerol, room temperature, 30 min; GST-TFs on glutathione beads, 16-mer random dsDNA library, 0.1% formaldehyde crosslink after washing; high values mean tight binding
Conditions in all cases: protein: recombinant; tags: N-terminal GST; dsDNA, one strand shown

One assay deals with T1, FLI1 (Homo sapiens, UniProt Q01543 1-452).
T1 sequence: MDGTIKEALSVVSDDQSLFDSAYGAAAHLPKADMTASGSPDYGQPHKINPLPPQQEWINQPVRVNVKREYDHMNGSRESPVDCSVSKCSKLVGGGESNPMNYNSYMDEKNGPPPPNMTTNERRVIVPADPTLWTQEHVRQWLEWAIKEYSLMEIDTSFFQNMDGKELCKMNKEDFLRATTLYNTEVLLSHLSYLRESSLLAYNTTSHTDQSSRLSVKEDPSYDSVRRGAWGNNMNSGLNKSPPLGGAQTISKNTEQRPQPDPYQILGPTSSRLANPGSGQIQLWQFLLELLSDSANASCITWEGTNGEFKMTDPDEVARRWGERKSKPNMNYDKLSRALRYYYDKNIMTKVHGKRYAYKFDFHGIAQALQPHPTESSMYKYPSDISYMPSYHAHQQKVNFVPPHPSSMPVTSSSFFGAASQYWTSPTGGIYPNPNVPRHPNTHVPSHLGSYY
The method in brief: (§1)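 Beads coated with glutathione captured GST-fused human transcription factors that had been expressed in yeast, and the factors were then given DNA barcodes and pooled with a tag-only sample. The pools were incubated with 200 nmole of a random double-stranded 16-mer DNA library in Tris/NaCl/DTT/glycerol buffer for 30 min at room temperature, washed, crosslinked with 0.1% formaldehyde and proximity-ligated with BsaI/T4 ligase at 37 °C for 1 h. PCR amplification and Illumina NextSeq500 sequencing came last. Binding signal is each hexamer's read frequency for a factor divided by its frequency for the tag-only sample.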

In the next assay the target is T2, ELK1 (Homo sapiens, UniProt P19419 1-428).
T2 sequence: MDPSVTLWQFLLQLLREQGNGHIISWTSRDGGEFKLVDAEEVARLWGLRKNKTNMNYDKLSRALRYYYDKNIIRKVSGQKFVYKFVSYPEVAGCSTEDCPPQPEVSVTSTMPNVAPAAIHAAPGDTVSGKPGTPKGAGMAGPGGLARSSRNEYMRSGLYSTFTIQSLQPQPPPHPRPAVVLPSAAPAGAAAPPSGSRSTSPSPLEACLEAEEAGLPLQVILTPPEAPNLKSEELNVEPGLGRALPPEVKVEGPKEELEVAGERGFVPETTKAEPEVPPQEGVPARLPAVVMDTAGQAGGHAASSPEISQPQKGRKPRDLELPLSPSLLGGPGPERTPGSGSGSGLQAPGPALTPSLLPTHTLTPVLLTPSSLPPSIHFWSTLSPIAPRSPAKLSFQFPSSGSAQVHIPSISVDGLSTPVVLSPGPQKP
The method in brief: as §1

A further assay addresses T3, GABPA (Homo sapiens, UniProt Q06546 1-454).
T3 sequence: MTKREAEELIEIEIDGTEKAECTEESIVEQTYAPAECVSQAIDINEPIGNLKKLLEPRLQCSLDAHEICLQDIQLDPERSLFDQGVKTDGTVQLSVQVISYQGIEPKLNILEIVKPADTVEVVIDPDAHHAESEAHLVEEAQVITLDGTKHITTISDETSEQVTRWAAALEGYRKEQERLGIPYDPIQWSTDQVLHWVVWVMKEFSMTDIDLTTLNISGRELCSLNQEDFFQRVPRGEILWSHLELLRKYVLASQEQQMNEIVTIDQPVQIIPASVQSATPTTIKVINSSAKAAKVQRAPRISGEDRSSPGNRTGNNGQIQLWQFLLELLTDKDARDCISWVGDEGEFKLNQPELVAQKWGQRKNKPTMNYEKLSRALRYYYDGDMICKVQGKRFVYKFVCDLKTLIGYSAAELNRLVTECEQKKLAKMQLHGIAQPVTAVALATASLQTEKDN
Put shortly:
as §1

In a further assay the target is T4, ERG (Homo sapiens, UniProt P11308 1-479).
T4 sequence: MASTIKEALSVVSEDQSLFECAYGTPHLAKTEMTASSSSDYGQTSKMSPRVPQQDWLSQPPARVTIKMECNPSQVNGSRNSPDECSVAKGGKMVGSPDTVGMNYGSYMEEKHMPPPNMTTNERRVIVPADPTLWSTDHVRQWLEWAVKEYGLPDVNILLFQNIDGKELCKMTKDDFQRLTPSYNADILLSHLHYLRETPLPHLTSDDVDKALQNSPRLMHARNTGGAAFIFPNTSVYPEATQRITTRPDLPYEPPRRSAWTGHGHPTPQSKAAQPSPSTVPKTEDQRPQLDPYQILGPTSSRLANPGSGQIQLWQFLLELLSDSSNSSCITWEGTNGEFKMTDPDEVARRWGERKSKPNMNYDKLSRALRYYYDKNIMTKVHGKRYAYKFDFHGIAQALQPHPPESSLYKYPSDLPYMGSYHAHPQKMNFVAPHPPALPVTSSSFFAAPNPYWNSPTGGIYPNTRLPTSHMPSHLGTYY
Put shortly:
as §1

A further assay deals with ELF1 (Homo sapiens, UniProt P32519 1-619). The method in brief: as §1
Chain of ELF1 (P32519 whole entry): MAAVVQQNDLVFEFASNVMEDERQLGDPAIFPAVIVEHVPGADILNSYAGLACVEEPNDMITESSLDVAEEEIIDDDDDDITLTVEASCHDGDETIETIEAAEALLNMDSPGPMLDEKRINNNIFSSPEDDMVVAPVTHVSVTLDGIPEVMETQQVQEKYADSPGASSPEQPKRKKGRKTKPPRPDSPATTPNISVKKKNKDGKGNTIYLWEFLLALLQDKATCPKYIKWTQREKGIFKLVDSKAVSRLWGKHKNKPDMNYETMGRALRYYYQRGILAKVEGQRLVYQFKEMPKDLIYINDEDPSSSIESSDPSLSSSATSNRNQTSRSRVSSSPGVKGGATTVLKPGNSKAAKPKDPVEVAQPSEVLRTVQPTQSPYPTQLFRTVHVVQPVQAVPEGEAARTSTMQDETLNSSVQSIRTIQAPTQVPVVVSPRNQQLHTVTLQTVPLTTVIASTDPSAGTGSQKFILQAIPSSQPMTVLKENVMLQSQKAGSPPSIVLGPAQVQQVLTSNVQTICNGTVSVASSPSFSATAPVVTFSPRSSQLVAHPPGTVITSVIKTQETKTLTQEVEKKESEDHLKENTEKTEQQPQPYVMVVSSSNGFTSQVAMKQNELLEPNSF
Another assay deals with T5, EHF (Homo sapiens, UniProt Q9NZC4 1-300).
T5 sequence: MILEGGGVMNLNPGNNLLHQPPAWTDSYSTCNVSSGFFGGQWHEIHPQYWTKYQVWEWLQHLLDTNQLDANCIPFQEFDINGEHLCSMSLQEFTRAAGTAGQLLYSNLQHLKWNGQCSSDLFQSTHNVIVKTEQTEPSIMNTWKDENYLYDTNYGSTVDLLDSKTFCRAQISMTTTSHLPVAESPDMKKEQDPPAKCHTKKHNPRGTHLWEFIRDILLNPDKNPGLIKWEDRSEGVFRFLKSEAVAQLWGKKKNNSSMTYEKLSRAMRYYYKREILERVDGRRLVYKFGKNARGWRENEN
The method in brief:
as §1

In the next assay the target is SPI1 (Homo sapiens, UniProt P17947 1-270). Put shortly: as §1
The target of the next assay is T6, FEV (Homo sapiens, UniProt Q99581 1-238).
T6 sequence: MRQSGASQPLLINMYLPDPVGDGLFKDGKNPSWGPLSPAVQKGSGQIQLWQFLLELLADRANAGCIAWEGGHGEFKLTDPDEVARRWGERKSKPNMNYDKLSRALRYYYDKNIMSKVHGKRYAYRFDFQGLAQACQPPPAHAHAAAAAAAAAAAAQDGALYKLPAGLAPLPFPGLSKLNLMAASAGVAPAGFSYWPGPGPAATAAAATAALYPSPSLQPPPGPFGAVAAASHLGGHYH
The method in brief: as §1

The target of a further assay is ETV5 (Homo sapiens, UniProt P41161 1-510). The method in brief:
as §1

A further assay has as its target T7, SPIC (Homo sapiens, UniProt Q8N5J4 1-248).
T7 sequence: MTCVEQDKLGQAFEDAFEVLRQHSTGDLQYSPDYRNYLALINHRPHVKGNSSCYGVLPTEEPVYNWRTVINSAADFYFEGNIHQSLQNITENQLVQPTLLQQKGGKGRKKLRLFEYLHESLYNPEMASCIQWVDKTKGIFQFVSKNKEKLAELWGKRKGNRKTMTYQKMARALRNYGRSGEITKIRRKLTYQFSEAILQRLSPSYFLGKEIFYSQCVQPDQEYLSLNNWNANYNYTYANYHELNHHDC
Put shortly:
as §1

The next assay has as its target ELF4 (Homo sapiens, UniProt Q99607 1-663). The method in brief:
as §1

The next assay concerns the target ETV1 (Homo sapiens, UniProt P50549 1-477). Put shortly:
as §1

Another assay concerns the target T8, ERF (Homo sapiens, UniProt P50548 1-548).
T8 sequence: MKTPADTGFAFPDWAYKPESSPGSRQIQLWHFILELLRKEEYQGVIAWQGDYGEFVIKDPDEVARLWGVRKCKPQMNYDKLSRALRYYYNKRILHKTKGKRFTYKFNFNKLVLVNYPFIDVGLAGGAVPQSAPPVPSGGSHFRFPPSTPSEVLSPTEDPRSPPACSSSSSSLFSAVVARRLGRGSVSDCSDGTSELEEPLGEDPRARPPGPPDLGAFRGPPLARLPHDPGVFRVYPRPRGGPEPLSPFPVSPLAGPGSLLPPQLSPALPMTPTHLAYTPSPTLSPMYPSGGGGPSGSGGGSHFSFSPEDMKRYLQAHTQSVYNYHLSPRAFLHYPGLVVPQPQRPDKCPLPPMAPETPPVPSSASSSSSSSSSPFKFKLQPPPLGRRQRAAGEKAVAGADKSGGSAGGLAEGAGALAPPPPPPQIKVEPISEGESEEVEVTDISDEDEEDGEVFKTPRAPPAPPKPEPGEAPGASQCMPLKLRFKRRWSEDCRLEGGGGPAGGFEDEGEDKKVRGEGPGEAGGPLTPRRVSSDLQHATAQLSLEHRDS
Put shortly:
as §1

The next assay deals with T9, ETV3L (Homo sapiens, UniProt Q6ZN32 1-361).
T9 sequence: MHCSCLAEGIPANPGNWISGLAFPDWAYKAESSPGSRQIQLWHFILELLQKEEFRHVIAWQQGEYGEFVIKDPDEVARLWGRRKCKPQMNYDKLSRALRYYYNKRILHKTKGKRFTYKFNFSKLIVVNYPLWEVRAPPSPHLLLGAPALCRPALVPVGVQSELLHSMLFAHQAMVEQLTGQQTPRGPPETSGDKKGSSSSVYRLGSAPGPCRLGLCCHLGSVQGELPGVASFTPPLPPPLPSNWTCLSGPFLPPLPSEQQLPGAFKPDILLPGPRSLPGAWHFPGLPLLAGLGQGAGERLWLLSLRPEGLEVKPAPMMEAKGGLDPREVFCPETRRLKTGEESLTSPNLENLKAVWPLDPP
The method in brief: as §1

The next assay deals with T10, ETS2 (Homo sapiens, UniProt P15036 1-469).
T10 sequence: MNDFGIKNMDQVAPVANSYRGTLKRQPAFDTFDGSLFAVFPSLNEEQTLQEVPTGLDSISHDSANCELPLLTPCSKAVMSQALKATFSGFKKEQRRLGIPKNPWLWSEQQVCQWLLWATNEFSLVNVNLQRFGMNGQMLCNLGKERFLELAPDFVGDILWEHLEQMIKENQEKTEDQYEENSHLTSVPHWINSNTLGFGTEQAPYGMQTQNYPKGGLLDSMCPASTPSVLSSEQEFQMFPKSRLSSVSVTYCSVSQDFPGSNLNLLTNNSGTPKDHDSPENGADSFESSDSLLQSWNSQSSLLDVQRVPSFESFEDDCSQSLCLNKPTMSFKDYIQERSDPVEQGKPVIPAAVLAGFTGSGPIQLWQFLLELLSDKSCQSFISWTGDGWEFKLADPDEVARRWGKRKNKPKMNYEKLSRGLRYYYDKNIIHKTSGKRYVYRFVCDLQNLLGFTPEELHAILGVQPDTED
Put shortly: as §1

The next assay addresses T11, ELF5 (Homo sapiens, UniProt Q9UKW6-2 1-255).
T11 sequence: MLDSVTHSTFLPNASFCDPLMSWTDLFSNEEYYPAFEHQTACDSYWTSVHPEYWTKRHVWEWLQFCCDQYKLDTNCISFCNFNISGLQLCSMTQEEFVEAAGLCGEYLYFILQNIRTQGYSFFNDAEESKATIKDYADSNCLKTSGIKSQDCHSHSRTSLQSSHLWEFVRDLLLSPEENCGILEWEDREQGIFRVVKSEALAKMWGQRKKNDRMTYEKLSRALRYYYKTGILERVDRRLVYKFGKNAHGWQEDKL
Put shortly: as §1

The next assay concerns the target T12, ETV3 (Homo sapiens, UniProt P41162-2 1-143).
T12 sequence: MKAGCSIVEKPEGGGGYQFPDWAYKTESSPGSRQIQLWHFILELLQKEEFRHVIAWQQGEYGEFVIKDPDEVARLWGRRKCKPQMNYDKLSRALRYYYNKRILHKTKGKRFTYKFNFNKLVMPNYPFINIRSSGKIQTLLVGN
Put shortly: as §1

For another assay, the target named is ETV6 (Homo sapiens, UniProt P41212 1-452). The method in brief:
as §1

Chain of ELF4 (Q99607 whole entry): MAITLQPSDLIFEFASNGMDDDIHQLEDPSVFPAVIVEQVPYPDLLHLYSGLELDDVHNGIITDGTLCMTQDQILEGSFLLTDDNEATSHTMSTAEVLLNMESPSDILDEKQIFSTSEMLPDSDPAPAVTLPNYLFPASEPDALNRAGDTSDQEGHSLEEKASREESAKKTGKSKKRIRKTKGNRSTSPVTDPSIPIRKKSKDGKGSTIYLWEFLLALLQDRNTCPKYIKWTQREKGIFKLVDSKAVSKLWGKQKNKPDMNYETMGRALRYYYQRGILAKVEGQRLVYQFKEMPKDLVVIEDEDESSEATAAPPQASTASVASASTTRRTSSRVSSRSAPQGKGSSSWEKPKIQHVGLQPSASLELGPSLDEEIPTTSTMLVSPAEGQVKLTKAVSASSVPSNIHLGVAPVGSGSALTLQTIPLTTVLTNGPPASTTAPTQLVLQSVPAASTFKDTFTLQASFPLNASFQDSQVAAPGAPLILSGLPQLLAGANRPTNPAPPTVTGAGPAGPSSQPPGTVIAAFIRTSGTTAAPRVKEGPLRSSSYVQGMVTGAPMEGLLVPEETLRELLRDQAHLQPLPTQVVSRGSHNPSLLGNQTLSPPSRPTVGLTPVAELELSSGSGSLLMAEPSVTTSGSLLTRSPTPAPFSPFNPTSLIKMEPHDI
Chain of ETV5 (P41161 whole entry): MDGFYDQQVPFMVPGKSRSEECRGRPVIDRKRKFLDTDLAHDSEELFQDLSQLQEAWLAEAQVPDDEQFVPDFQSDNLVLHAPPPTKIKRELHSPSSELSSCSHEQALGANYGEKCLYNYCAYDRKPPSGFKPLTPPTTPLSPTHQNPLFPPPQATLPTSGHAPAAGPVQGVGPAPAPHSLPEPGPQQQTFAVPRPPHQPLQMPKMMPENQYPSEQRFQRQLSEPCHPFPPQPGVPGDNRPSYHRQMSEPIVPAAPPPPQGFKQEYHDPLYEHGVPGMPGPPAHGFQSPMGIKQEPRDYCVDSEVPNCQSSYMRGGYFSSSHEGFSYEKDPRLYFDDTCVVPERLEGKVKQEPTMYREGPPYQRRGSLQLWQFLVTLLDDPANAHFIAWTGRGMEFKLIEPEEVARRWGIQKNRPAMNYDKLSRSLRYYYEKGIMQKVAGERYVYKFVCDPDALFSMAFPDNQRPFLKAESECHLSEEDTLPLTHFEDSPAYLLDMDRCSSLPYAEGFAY
Chain of ETV6 (P41212 whole entry): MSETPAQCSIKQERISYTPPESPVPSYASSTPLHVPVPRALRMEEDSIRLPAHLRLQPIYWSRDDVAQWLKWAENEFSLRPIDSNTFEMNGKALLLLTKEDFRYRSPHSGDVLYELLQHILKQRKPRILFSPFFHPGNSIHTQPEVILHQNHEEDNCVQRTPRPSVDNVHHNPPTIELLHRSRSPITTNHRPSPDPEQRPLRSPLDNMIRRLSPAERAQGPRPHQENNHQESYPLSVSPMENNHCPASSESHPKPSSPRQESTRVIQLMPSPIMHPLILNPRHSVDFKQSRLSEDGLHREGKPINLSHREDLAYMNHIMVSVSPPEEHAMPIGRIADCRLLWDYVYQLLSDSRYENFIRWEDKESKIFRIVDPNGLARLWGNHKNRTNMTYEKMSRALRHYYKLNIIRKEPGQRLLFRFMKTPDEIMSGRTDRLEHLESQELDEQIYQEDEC
Chain of ETV1 (P50549 whole entry): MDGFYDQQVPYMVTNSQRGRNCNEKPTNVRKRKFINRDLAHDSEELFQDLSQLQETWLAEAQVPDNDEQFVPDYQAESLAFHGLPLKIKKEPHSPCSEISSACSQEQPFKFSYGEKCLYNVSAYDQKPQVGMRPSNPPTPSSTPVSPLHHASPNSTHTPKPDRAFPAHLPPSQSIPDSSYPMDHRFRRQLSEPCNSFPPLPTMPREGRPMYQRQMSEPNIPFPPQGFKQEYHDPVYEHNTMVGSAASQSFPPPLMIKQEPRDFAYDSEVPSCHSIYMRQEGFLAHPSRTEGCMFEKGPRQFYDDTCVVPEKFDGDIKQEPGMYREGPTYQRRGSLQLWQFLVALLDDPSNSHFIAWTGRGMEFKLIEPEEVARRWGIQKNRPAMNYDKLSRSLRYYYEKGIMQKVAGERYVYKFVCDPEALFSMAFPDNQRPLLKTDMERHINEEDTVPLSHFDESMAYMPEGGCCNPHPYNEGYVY

GTACGC: the binding signal in the assay with FLI1 was 1.05 fold enrichment (6-mer frequency, TF over GST control); in the assay with ELK1, 1.03 fold enrichment (6-mer frequency, TF over GST control); with GABPA, 1.04 fold enrichment (6-mer frequency, TF over GST control); with ERG, 1.09 fold enrichment (6-mer frequency, TF over GST control); with ELF1, 1.05 fold enrichment (6-mer frequency, TF over GST control); with EHF it was 1.03 fold enrichment (6-mer frequency, TF over GST control). The binding signal with SPI1 is 1.05 fold enrichment (6-mer frequency, TF over GST control); with FEV, 1.1 fold enrichment (6-mer frequency, TF over GST control); in the assay with ETV5, 1.08 fold enrichment (6-mer frequency, TF over GST control); in the assay with SPIC it was 1.2 fold enrichment (6-mer frequency, TF over GST control); in the assay with ELF4 it was 1.05 fold enrichment (6-mer frequency, TF over GST control); with ETV1, 1.09 fold enrichment (6-mer frequency, TF over GST control). The binding signal with ERF was 1.05 fold enrichment (6-mer frequency, TF over GST control); with ETV3L it was 1.11 fold enrichment (6-mer frequency, TF over GST control); in the assay with ETS2 it was 1.06 fold enrichment (6-mer frequency, TF over GST control); in the assay with ELF5, 1.06 fold enrichment (6-mer frequency, TF over GST control); in the assay with ETV3, 1.14 fold enrichment (6-mer frequency, TF over GST control); with ETV6, 1.07 fold enrichment (6-mer frequency, TF over GST control).
